Records with an inconclusive call do not appear. Active and inactive are the calls of the source. Calls follow the shape of the dose curve; as a rule, active = well fitted activation curve with a large enough effect; inconclusive = small, poorly fitted or top-dose-only effect; inactive = no such curve, though single readings can be large or run the other way.
experiment: qHTS Assay for Agonists of the Relaxin Receptor RXFP1: V1B Hit Validation; settings: HEK293 V1B cells, cAMP TR-FRET, 30 min; series mostly up to 115 µM;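 also: counter-screen in HEK293 cells expressing V1B rather than RXFP1 for selectivity; nearly all actives have a fitted effect of over 65% in size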;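 as to activation: cAMP accumulation with PDE4 inhibitor Ro 20-1724 present during compound exposure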
Source text: NIH Chemical Genomics Center [NCGC]
NIH Molecular Libraries Probe Production Centers Network [MLPCN]
Assay Submitter (PI): Alexander Agoulnik
The relaxin hormone is involved in the variety of biological functions in normal tissues and diseases. The role of relaxin is well-established in female reproduction and parturition, mammary gland and endometrial development, maintenance of myometrial quiescence during pregnancy. Relaxin signaling through its G protein-coupled receptor (GPCR) RXFP1 results in ECM remodeling through regulation of collagen deposition, cell invasiveness, proliferation and overall tissue homeostasis. […] Recombinant human relaxin (rhRlx) is currently being tested in clinical trials as a protective agent in congestive heart failure, in treating severe preeclampsia, and as an anti-fibrotic agent in systemic sclerosis.
Upon relaxin binding RXFP1 activation leads to the activation of adenylate cyclase (AC) via Gs. cAMP will activate PKA, which phosphorylates many signaling proteins. Thus, detection of cAMP increase is an easy and reliable indication of relaxin receptor activation. To screen for agonists of the relaxin receptor, a HEK293T cell line stably transfected with RXFP1 was used. RXFP1 activation was assayed by changes in cAMP levels as detected with a time-resolved fluorescence energy transfer (TR-FRET) cAMP detection kit.
This assay measures activation of a cell expressing […], another GPCR targeted by relaxin, to determine the selectivity of compounds for RXFP1.
NCGC Assay Protocol Summary:
This is a cell-based assay for cAMP second messenger response to screen for agonists of the RXFP2 receptor. The assay was conducted in the presence of a PDE4 inhibitor (Ro 20174). The cells were lysed and the cAMP levels were measured with a TR-FRET cAMP kit. Presence of cAMP in the cell lysate disrupts binding between the cryptate-labeled anti-cAMP and d2-labeled cAMP pair, leading to a decrease in the TR-FRET signal. Data were normalized to the controls for basal activity (buffer only) and 100% activity (29 nM porcine relaxin). The EC50 values were determined from concentration-response data modeled with the standard Hill equation
1536-well assay protocol for the HEK293 V1B cAMP assay:
(1) Add 3 ul HEK293 RXFP2 cell culture. 2000 cells/well in DMEM/F12, 10% FBS, 1x Pen/Strep (dispensed offline with MultiDrop Combi).
(3) Add 23 nl compounds in DMSO solution. Final concentration was 0.5 - 58 uM.
(4) Incubate 30 min at 37C, 5% CO2.
(5) Add 1 ul cAMP-d2 in lysis buffer (HTRF cAMP HiRange kit, CisBio).
(6) Add 1 ul anti-cAMP antibody-cryptate in lysis buffer (HTRF cAMP HiRange kit, CisBio).
(7) Incubate 30 min at room temperature.
(6) Detect the assay plate in a ViewLux plate reader (PerkinElmer) with Ex=320 nm, Em1=615 nm and Em2=665 nm.
Keywords: relaxin, RXFP1, RXFP2, G-protein coupled receptor, cAMP, agonist, high throughput screening, MLSMR, MLSCN, NIH Roadmap, qHTS and NCGC
Potency is read from the fitted curve at half-maximal effect.

**Q.** Which Potency does the source give for `CCC(Oc1cc(Cl)ccc1Cl)C(=O)N1CCC2(CC1)OCCO2` (configuration not stated) here?
**A.** inactive

**Q.** Which Potency does the source give for `O=c1[nH]c(O)c(N=Nc2ccc([N+](=O)[O-])cc2)c(=O)[nH]1` here?
**A.** 17.3 µM (active)

**Q.** With `O=C(O)c1sc2cc(Cl)ccc2c1Cl` as the molecule, how does the Potency read?
**A.** 19.4 µM (active)

**Q.** For `Cn1c(O)c(N=Nc2cccc(S(=O)(=O)N3CCOCC3)c2)c(=O)n(C)c1=O`, which Potency is on record?
**A.** 13.8 µM (active)

**Q.** Which Potency does the source give for `O=C1OCc2cc(N=Nc3c(O)[nH]c(=O)[nH]c3=O)ccc21` here?
**A.** 15.4 µM (active)

**Q.** Which Potency does the source give for `Nc1ncc2[nH]cnc2n1` here?
**A.** 24.5 µM (active)

**Q.** Which Potency does the source give for `CCNC(=O)[C@H]1O[C@@H](n2cnc3c(N)ncnc32)[C@H](O)[C@@H]1O` here?
**A.** 1.94 µM (active)

Source: PubChem BioAssay AID492948 (National Center for Advancing Translational Sciences (NCATS), 2010)
